Measured values reported in PubChem BioAssay.
The source made the active and inactive calls.

Tests used:
[1] = E. coli DRC41 culture turbidity changes, primary screen, E. coli filamentation inducer project, strain DRC41, OD650, 48 h (AID 1152);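 note: E. coli MC1000 strain DRC41 lacking acrAB efflux pump and sulA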; conditions: E. coli DRC41 (acrAB sulA), higher = more signal, called active from +8 up or from −8 down
[2] = small-molecule binders of probe aLefty1, primary screen, biochemical, small-molecule microarray, 635/667 nm fluorescence (AID 1153); conditions: higher = more signal;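 note: score merges spot fluorescence with signal-to-noise ratio from the scanned slide images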
[3] = PSAC antagonists in infected red cells, primary screen, cell-based, P. falciparum Indochina, OD700, 1 h (AID 1154); conditions: P. falciparum Indochina infected RBC osmotic lysis, higher = more signal, called active from +8 up or from −8 down
[4] = PSAC antagonists in infected red cells, primary screen, cell-based, P. falciparum Indochina, OD700, 2 h (AID 1155);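 note: lysis reports solute entry through the parasite surface anion channel PSAC; channel blockers reduce lysis of infected cells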; conditions: P. falciparum Indochina infected erythrocytes, osmotic lysis OD700; higher = more signal, called active from +8 up or from −8 down
[5] = osmotic lysis modulators in infected erythrocytes, primary screen, PSAC antagonist project, cell-based, P. falciparum Indochina, OD700, 3 h (AID 1156); conditions: higher = more signal, called active from +8 up or from −8 down
[6] = PSAC antagonists in infected red cells, primary screen, cell-based, P. falciparum Indochina, OD700, 18 h (AID 1157); conditions: P. falciparum Indochina infected erythrocytes, osmotic lysis OD700, 18 h; higher = more signal, called active from +8 up or from −8 down
[7] = modulators of S6 phosphorylation in cells, primary screen, cell-based, A549, cytoblot, luminescence, serum-stimulated (AID 1158); conditions: A549 phospho-S6 cytoblot, 5 h, higher = more signal;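 note: serum-stimulated A549 lung adenocarcinoma cells; signal is phosphorylated S6 detected by cytoblot immunostaining with HRP secondary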
[8] = target: NADPH oxidase 2 (Homo sapiens) (UniProt P04839); assay: NOX2-dependent H2O2 signal modulators, primary screen, NOX inhibitor project, cell-based, HEK293-NOX2, PMA-stimulated, Amplex Red fluorescence (AID 1159); conditions: 45 min, higher = more signal, called active from +8 up or from −8 down; note: test concentration not given here
[9] = target: NADPH oxidase 4 (Homo sapiens) (UniProt Q9NPH5); assay: NOX4-dependent H2O2 signal modulators, primary screen, NOX inhibitor project, cell-based, HEK293-NOX4, tetracycline-induced, Amplex Red fluorescence (AID 1160); conditions: 45 min, higher = more signal, called active from +8 up or from −8 down
[10] = target: NADPH oxidase 5 (Homo sapiens) (UniProt Q96PH1); assay: NOX5-dependent H2O2 signal modulators, primary screen, NOX inhibitor project, cell-based, HEK293-NOX5, Amplex Red fluorescence (AID 1161); conditions: HEK293-NOX5, ionomycin, 45 min, higher = more signal
Chain of NADPH oxidase 5 (Homo sapiens) (Q96PH1 whole entry, looked up): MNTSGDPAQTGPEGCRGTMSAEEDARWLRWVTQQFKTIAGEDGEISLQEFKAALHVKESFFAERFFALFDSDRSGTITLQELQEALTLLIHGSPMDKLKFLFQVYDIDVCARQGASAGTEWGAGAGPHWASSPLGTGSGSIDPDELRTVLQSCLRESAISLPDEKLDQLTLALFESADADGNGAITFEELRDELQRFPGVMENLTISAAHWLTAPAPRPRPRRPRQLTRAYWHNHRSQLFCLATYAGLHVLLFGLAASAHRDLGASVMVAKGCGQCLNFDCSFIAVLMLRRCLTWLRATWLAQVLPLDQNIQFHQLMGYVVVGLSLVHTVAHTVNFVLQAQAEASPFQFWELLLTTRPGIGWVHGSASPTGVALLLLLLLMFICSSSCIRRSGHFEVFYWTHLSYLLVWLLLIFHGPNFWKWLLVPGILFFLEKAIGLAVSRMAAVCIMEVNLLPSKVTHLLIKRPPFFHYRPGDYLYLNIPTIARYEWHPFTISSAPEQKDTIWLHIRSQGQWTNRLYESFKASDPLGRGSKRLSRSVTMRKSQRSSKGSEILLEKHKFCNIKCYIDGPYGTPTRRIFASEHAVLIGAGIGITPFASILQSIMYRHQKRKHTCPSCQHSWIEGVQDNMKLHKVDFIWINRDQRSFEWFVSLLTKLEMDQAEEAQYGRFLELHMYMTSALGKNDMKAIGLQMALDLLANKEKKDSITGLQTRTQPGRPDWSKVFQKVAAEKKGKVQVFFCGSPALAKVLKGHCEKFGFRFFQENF

Chain of NADPH oxidase 4 (Homo sapiens) (Q9NPH5 whole entry, looked up): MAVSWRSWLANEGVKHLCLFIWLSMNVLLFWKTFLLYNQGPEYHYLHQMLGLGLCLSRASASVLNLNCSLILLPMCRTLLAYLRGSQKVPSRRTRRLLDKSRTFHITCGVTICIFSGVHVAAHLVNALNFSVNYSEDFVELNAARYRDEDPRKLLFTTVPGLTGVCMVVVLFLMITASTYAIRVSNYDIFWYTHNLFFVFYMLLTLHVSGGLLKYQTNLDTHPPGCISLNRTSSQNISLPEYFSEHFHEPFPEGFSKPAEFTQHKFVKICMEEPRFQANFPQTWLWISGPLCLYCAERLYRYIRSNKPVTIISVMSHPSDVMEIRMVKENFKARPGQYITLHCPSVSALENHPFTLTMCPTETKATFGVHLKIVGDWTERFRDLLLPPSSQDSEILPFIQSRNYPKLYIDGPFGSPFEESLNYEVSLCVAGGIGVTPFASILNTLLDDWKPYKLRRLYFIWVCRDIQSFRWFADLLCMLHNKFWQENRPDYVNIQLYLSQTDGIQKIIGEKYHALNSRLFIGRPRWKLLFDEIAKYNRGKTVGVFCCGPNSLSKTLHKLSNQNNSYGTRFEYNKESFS
Chain of NADPH oxidase 2 (Homo sapiens) (P04839 whole entry, looked up): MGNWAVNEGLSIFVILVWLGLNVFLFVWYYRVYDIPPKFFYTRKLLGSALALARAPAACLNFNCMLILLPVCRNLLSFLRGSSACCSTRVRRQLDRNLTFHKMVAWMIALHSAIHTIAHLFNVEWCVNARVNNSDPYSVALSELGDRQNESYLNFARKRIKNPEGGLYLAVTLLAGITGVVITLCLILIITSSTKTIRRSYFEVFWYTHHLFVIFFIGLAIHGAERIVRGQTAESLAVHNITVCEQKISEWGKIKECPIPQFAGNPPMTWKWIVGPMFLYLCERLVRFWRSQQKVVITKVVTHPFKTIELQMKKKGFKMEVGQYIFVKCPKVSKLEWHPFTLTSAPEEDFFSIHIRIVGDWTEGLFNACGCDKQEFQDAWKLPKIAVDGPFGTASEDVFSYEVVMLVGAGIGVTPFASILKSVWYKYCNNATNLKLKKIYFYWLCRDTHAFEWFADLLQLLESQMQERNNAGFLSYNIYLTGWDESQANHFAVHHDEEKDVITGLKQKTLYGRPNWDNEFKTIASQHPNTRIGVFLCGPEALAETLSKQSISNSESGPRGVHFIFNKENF

SMILES | z-score [1] | composite z-score [2] | z-score [3] | z-score [4] | z-score [5] | z-score [6] | z-score [7] | z-score [8] | z-score [9] | z-score [10]
O=C1O[C@@H](c2ccccc2)[C@@H](c2ccccc2)N2[C@@H](c3ccc(OCCO)cc3)[C@]3(C(=O)Nc4ccccc43)[C@@H](C(=O)O)[C@H]12 | 0.635 (inactive) | 1.46 | 7.13 (inactive) | -1.02 (inactive) | -0.202 (inactive) | -1.62 (inactive) | 1.52 | 0.262 (inactive) | -0.444 (inactive) | -0.985
CC(C)C[C@@H]1NC(=O)[C@@H]2C[C@H](C(=O)NCCCCCN)[C@H](c3ccc(O)cc3)N2C1=O | -0.899 (inactive) | -0.463 | 0.932 (inactive) | -0.0263 (inactive) | -0.302 (inactive) | 0.0068 (inactive) | -0.928 | -0.125 (inactive) | -1.36 (inactive) | 0.553
Cc1ccc(S[C@]2(C(=O)NCC(F)(F)F)CC(=O)N(Cc3ccccc3C(F)(F)F)[C@@H]2c2ccc(CO)cc2I)cc1 | 0.637 (inactive) | -0.135 | 3.79 (inactive) | 0.853 (inactive) | 1.1 (inactive) | 0.205 (inactive) | -0.142 | 2.28 (inactive) | -1.06 (inactive) | 1.94
COC(=O)C(CC#Cc1ccc2c(c1)[C@]1(C(=O)N2)[C@H](C(=O)N2CCN(c3ncccn3)CC2)[C@H]2C(=O)O[C@H](c3ccccc3)[C@H](c3ccccc3)N2[C@@H]1c1ccc(OCCO)cc1)C(=O)OC | 0.454 (inactive) | 0.2 | 11 (active) | 2.86 (inactive) | 1.03 (inactive) | 1.4 (inactive) | 0.311 | 1.36 (inactive) | 0.504 (inactive) | 1.53
COc1ccc([Si](C)(C)[C@@H]2[C@@H](CC(=O)N3Cc4ccccc4C[C@H]3CO)O[C@]3(C(=O)N(C)c4ccccc43)[C@H]2C)cc1 | -0.883 (inactive) | 0.503 | 11.8 (active) | 2.87 (inactive) | 0.368 (inactive) | 1.21 (inactive) | 0.884 | -0.11 (inactive) | 0.00429 (inactive) | -1.7
CN(C)CCCNC(=O)[C@@H]1c2ccccc2C(=O)N(Cc2ccccc2Cl)[C@H]1c1ccc(CO)cc1 | 0.681 (inactive) | 0.022 | 3.77 (inactive) | 0.603 (inactive) | 1.68 (inactive) | 0.599 (inactive) | 0.517 | 0.277 (inactive) | 0.691 (inactive) | -0.0877
COC1OC[C@]2(C)[C@H]3C4=C(CN2C(=O)OC(C)(C)C)[C@H](C)C(CO)C(CO)C4CC[C@@H]13 (stereo not given in full) | -0.787 (inactive) | 1.13 | 0.884 (inactive) | -0.0719 (inactive) | 0.394 (inactive) | 0.494 (inactive) | 0.15 | -1.39 (inactive) | -0.651 (inactive) | -2.12
CC(CO)N1C(=O)[C@@H]2[C@H]3C(=O)OCC=C[C@H]3OC23C=CCN(C(C)(C)C)C(=O)[C@@H]13 (stereo not given in full) | -0.771 (inactive) | -0.407 | 0.16 (inactive) | -0.0471 (inactive) | -0.0717 (inactive) | -0.23 (inactive) | -0.105 | 0.566 (inactive) | 0.401 (inactive) | 1.43
C=C(C(=O)CC[C@@H](OC(C)=O)c1ccc(CO)o1)C(C)C | -0.167 (inactive) | -0.007 | 1.21 (inactive) | 0.0112 (inactive) | 0.493 (inactive) | -0.0113 (inactive) | -0.0282 | -0.354 (inactive) | 0.261 (inactive) | 0.483
CN1C(=O)C2C=CC(C(O)c3cccc(O)c3)N(Nc3ccccc3)C2C1=O (stereo not given) | -0.85 (inactive) | 0.147 | -0.0746 (inactive) | 0.253 (inactive) | -0.606 (inactive) | 0.287 (inactive) | -0.967 | -2.6 (inactive) | -5.27 (inactive) | -4.62
COCCOC(=O)N1C(=O)[C@@]2(c3cc(C#Cc4ccc(OC)cc4)ccc31)[C@H](C(=O)Nc1nc3ccccc3s1)[C@H]1C(=O)O[C@H](c3ccccc3)[C@H](c3ccccc3)N1[C@@H]2c1ccc(OCCO)cc1 | -0.221 (inactive) | 0.0524 | 6.99 (inactive) | 3.22 (inactive) | 1.26 (inactive) | 2.25 (inactive) | -0.45 | 2.03 (inactive) | -1.07 (inactive) | 0.518
COC(=O)[C@@]1(Cc2ccc(OC)cc2)[C@H]2c3cc(C(=O)N(C)C)n(C[C@H](O)CO)c3C[C@H]2CN1C(=O)c1ccccc1 | -1.99 (inactive) | 0.523 | 5.61 (inactive) | 0.936 (inactive) | 1.98 (inactive) | 1.23 (inactive) | -0.364 | 0.452 (inactive) | -0.281 (inactive) | -0.527
CC1=C[C@@]2(CO)C(=O)[C@]3(CO3)[C@@H]1[C@H]1[C@]2(C)C=C(CO)C(=O)[C@]12CO2 | 0.806 (inactive) | -0.148 | 0.0442 (inactive) | 0.446 (inactive) | 0.429 (inactive) | 0.156 (inactive) | -0.0631 | -0.35 (inactive) | -1.07 (inactive) | -1.14
COCCCNC(=O)[C@@]1(Cc2ccccc2N=[N+]=[N-])N=C(c2ccc(OCCCO)cc2)O[C@H]1c1ccccc1 | -0.3 (inactive) | 0.535 | 21.5 (active) | 4.21 (inactive) | 1.28 (inactive) | 1.4 (inactive) | 0.796 | -2.06 (inactive) | -0.374 (inactive) | -1.63
Cc1ccc(S[C@]2(C(=O)NCCCN(C)C)CC(=O)N(C3CCCCC3)[C@@H]2c2ccc(CO)cc2)cc1 | 0.344 (inactive) | 0.199 | 4.64 (inactive) | 0.695 (inactive) | 2.17 (inactive) | 0.819 (inactive) | -0.358 | -2.24 (inactive) | -2.06 (inactive) | -1.4
C[C@]1(C(=O)NC2CC2)c2ccccc2C(=O)N(Cc2ccccc2)[C@H]1c1ccc(CO)cc1 | 2.07 (inactive) | -0.147 | 2.84 (inactive) | 0.17 (inactive) | 0.475 (inactive) | -0.779 (inactive) | 2.26 | -0.148 (inactive) | -1.55 (inactive) | -0.249
CCC[C@@H]1C[C@@]1(CCC)[C@@H](NC(=O)OCc1ccccc1)c1ccc(-c2ccccc2)cc1 | -1.07 (inactive) | 0.545 | 3.2 (inactive) | 0.81 (inactive) | -0.221 (inactive) | 0.224 (inactive) | 0.542 | -0.648 (inactive) | -1.45 (inactive) | 0.0161
CCCNC(=O)[C@@H]1c2ccccc2C(=O)N(C(C)C)[C@H]1c1ccc(CO)cc1 | 0.737 (inactive) | 0.202 | 1.67 (inactive) | -0.1 (inactive) | 0.21 (inactive) | -0.21 (inactive) | -0.0878 | 0.162 (inactive) | 0.514 (inactive) | -0.0547
CCCCCCc1nc(-c2cc(C)c(OC)c(C)c2)c(C)c2c1[Si](C(C)C)(C(C)C)OC2 | 0.03 (inactive) | 0.0056 | 1.53 (inactive) | -0.314 (inactive) | 1.02 (inactive) | -0.348 (inactive) | 1.94 | -2.5 (inactive) | 0.626 (inactive) | -2.23
COCC1=C2[C@@H](CCc3ccccc3)OB(O)C[C@@H]2[C@@H]2C(=O)C=CC(=O)[C@@H]2C1 | -0.204 (inactive) | -0.0386 | 2.09 (inactive) | -0.122 (inactive) | -0.623 (inactive) | -0.0621 (inactive) | 0.154 | -0.109 (inactive) | -0.383 (inactive) | 1.01
CCOC(=O)c1ccc(NC(=O)O[C@H]2[C@H](OC(=O)Nc3ccc4c(c3)OCO4)[C@@H](OC(=O)Nc3ccc4c(c3)OCO4)[C@@H](OC)O[C@@H]2CO)cc1 | 0.113 (inactive) | 0.325 | 10.4 (active) | 1.31 (inactive) | 0.843 (inactive) | 0.593 (inactive) | 0.0796 | -3.35 (inactive) | -0.689 (inactive) | -1.77
